# In PubChem BioAssay (Tox21):
# Unmarked numbers belong to inactive results. Activity calls are given as the source filed them. The call rests on the fitted dose curve; in most records, active means well fitted curve in the direction sought with a large enough effect in the repeat runs; inconclusive means weak or mixed curves; inactive means flat fitted curve, though single readings scatter.
# Assay: qHTS assay to test for compound auto fluorescence at 535 nm (green) in HEK293 cells (AID 720680)
# Settings: green autofluorescence 485/535 nm; series mostly up to 91.3 µM; fluorescence, % of fluorescein: at the top concentration
# On the % scale 0 is the no-effect control and ±100 the full control effect.
Compound,"fluorescence, % of fluorescein",outcome
O=C(COCCOCCOCC(=O)Nc1c(I)cc(I)c(C(=O)O)c1I)Nc1c(I)cc(I)c(C(=O)O)c1I,-0.0909% [at 46 µM],
C=C(C)C(=O)OC,0.144%,
CC1=CC[C@H](CC=O)C1(C)C,-0.0279%,
COCCOCCOCCOC,0.0883%,
COc1ccc(OC)c(NC(=O)CC(C)=O)c1,-0.008%,
CCCCC(=O)N(C)C,-0.0149%,
C1=C\CC/C=C\CC/1,0.12% [at 95.7 µM],
CCS(=O)(=O)CCn1c([N+](=O)[O-])cnc1C,0.101% [at 18.6 µM],
CC(Cl)COP(=O)(OCC(C)Cl)OCC(C)Cl (stereo not given),0.0341%,
CCCCC(C)C(=O)O (stereo not given),0.0175%,
CCCCC/C=C/CC(=O)OC,0.0652%,
C=C(C)C(=O)OCCCCCCOC(=O)C(=C)C,-0.0317%,
F[Si-2](F)(F)(F)(F)F,,inactive
CCC(O)C(C)(C)C (stereo not given),0.0022% [at 95.7 µM],
Cc1ccccc1OCC1CO1 (stereo not given),0.0109%,
Cc1nc(C)nc(N2C[C@@H](C)N(c3ccnc([C@@H](C)O)n3)[C@@H](C)C2)n1,0.0592% [at 46 µM],
O=C(O)c1ccccc1C(=O)OCc1ccccc1,-0.0081%,
C=COCCOCCOC=C,-0.105%,
CCCCCCCCOC(C)=O,0.0756%,
CCN(Cc1cccc(S(=O)(=O)O)c1)c1ccccc1,-0.0225%,
O=C(CN1CCN(Cc2ccc3c(c2)OCO3)CC1)N1c2ccccc2Sc2ccccc21,-0.0041% [at 46 µM],
CC(=O)N(CC(O)CO)c1c(I)c(C(=O)NCC(O)CO)c(I)c(C(=O)NCC(O)CO)c1I (stereo not given),-0.0239% [at 46 µM],
CC1=NN(c2ccc(S(=O)(=O)O)cc2)C(=O)C1N=Nc1ccccc1 (stereo not given),-0.27%,
C=CCOCC(CO)(COCC=C)COCC=C,-0.0407%,
C=C[Si](C)(C)O[Si](C)(C)C=C,-0.0013%,
CCCCC[Si](OCC)(OCC)OCC,-0.0041%,
O=C(O)c1ccccc1C(=O)Nc1ccc(S(=O)(=O)Nc2nccs2)cc1,0.0089% [at 46 µM],
Nc1cc(S(=O)(=O)O)ccc1S(=O)(=O)O,0.0163%,
O=CN1CCOCC1,-0.085%,
CC(=O)OC(C(=O)c1ccccc1)c1ccccc1 (stereo not given),0.0199%,

# Assay: qHTS assay to test for compound auto fluorescence at 460 nm (blue) in HEK293 cell free culture (AID 720681)
# Settings: cell-free medium, autofluorescence 405/460 nm (blue); series mostly up to 91.3 µM; fluorescence, % of fluorescent control: at the top concentration
# Summary of the method: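 Compounds were added to cell-free DMEM with 10% FBS and fluorescence read directly. The blue channel used 405 nm excitation and 460 nm emission, with triamterene as the reference fluorophore.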
Compound,"fluorescence, % of fluorescent control",outcome
O=C(COCCOCCOCC(=O)Nc1c(I)cc(I)c(C(=O)O)c1I)Nc1c(I)cc(I)c(C(=O)O)c1I,-0.058% [at 46 µM],
C=C(C)C(=O)OC,0.0292%,
CC1=CC[C@H](CC=O)C1(C)C,-0.0487%,
C=C(C)[C@@H]1CC[C@@H](C)C[C@@H]1O,-0.0208%,
COCCOCCOCCOC,0.0215%,
COc1ccc(OC)c(NC(=O)CC(C)=O)c1,0.0999%,
CCCCC(=O)N(C)C,0.133%,
C1=C\CC/C=C\CC/1,-0.0387% [at 95.7 µM],
CCS(=O)(=O)CCn1c([N+](=O)[O-])cnc1C,0.0677% [at 18.6 µM],
CC(Cl)COP(=O)(OCC(C)Cl)OCC(C)Cl (stereo not given),-0.127%,
CCCCC(C)C(=O)O (stereo not given),0.0078%,
CCCCC/C=C/CC(=O)OC,0.0958%,
C=C(C)C(=O)OCCCCCCOC(=O)C(=C)C,-0.208%,
NS(=O)(=O)c1ccc(Cl)c(S(N)(=O)=O)c1,-0.068% [at 46 µM],
CC(C)SCc1ccco1,0.0235% [at 46 µM],
F[Si-2](F)(F)(F)(F)F,,inactive
CCC(O)C(C)(C)C (stereo not given),0.114% [at 95.7 µM],
Cc1ccccc1OCC1CO1 (stereo not given),-0.0375%,

Compound,"fluorescence, % of fluorescent control",outcome
Cc1nc(C)nc(N2C[C@@H](C)N(c3ccnc([C@@H](C)O)n3)[C@@H](C)C2)n1,-0.058% [at 46 µM],
CC(=O)OC(C)c1ccccc1 (stereo not given),-0.0686%,
O=C(O)c1ccccc1C(=O)OCc1ccccc1,0.0145%,
C=COCCOCCOC=C,-0.0278%,
CCCCCCCCOC(C)=O,-0.0075%,
CCN(Cc1cccc(S(=O)(=O)O)c1)c1ccccc1,0.424%,
O=C(CN1CCN(Cc2ccc3c(c2)OCO3)CC1)N1c2ccccc2Sc2ccccc21,0.222% [at 46 µM],
CC(=O)N(CC(O)CO)c1c(I)c(C(=O)NCC(O)CO)c(I)c(C(=O)NCC(O)CO)c1I (stereo not given),0.0345% [at 46 µM],
CC1=NN(c2ccc(S(=O)(=O)O)cc2)C(=O)C1N=Nc1ccccc1 (stereo not given),-0.888%,
C=CCOCC(CO)(COCC=C)COCC=C,0.0324%,
C=C[Si](C)(C)O[Si](C)(C)C=C,0.01%,
CCCCC[Si](OCC)(OCC)OCC,0.149%,
O=C(O)c1ccccc1C(=O)Nc1ccc(S(=O)(=O)Nc2nccs2)cc1,0.242% [at 46 µM],
Nc1cc(S(=O)(=O)O)ccc1S(=O)(=O)O,-0.0216%,
O=CN1CCOCC1,-0.134%,
CCCCOC(=O)C(C)OC(=O)CCC (stereo not given),0.0913%,
CC(=O)OC(C(=O)c1ccccc1)c1ccccc1 (stereo not given),-0.0157%,
